From PubChem BioAssay AID743266 (National Center for Advancing Translational Sciences (NCATS), 2014)
Several values for one entry are separate records, joined by “and”; a condition that tells them apart may be missing. Equal entries are not always repeated. The whole screen tested about 410,000 compounds, of which about 310 (0.076%) were called active. Roughly 2% stayed inconclusive and do not appear here. The call rests on the fitted dose curve; in most records, active means well fitted activation curve with a large enough effect; inconclusive means small, poorly fitted or top-dose-only effect, or another doubt; inactive means no such curve, though single readings can be large or run the other way. The sample as a whole holds a higher share of actives than the screen did. More than one record can exist for a structure, and the calls need not agree.

biological target: Parathyroid hormone/parathyroid hormone-related peptide receptor (Homo sapiens) (UniProt Q03431); assay: qHTS for PTHR1 Agonists: Primary Screen; settings: HEK293 GP2 PTHR1 cells, GloSensor cAMP luminescence, 1 h; series mostly up to 115 µM; activation: at the top concentration; further: nearly all actives have a fitted effect of over 55% in size
Source text: The goal of the proposed studies is to discover new compounds that act as potent agonists on the parathyroid hormone receptor type-1 (PTHR1). The PTHR1 plays critical roles in maintaining blood calcium and phosphate levels, as well as in controlling bone remodeling. PTHR1 agonists could thus be useful for treating diseases such as hypoparathyroidism and osteoporosis. In the former disease, an agonist drug would help maintain normal blood calcium and phosphate levels under conditions of parathyroid hormone deficiency. In the latter disease, an agonist drug would stimulate new bone formation and thus reduce the risk of fracture, under conditions of bone fragility, as occurs in aging.
To that end, we performed a quantitative high-throughput screening (qHTS) of the Molecular Libraries Probe Centers Network (MLPCN) compound libraries at the NIH Chemical Genomics Center (NCGC) for the parathyroid hormone receptor type-1 (PTHR1) using a unique HEK-293-derived cell line (GP2) that expresses the PTHR1 and a glosensor cAMP reporter construct.
NIH Molecular Libraries Probe Production Centers Network [MLPCN]
NIH Chemical Genomics Center [NCGC]
Assay Submitter (PI): Thomas Gardella, Massachusetts General Hospital
4 microL are dispensed into a 1536-well micro plate to yield 3,000 cells/well. The plates are then incubated overnight, after which 4 microL of 0.5 mM of BIoTium Luciferin plus 0.5 mM IBMX are added. They are then incubated at 37 degree for one hour before 23 nL of compounds are added through pinning and then incubated at 37 degree again for another hour. After the plates are kept at room temperature for 15 min before they are read on the ViewLux to measure luminescence.
Potency means the concentration at half of the fitted maximal effect.

Chain of Parathyroid hormone/parathyroid hormone-related peptide receptor (Homo sapiens) (Q03431 whole entry, looked up): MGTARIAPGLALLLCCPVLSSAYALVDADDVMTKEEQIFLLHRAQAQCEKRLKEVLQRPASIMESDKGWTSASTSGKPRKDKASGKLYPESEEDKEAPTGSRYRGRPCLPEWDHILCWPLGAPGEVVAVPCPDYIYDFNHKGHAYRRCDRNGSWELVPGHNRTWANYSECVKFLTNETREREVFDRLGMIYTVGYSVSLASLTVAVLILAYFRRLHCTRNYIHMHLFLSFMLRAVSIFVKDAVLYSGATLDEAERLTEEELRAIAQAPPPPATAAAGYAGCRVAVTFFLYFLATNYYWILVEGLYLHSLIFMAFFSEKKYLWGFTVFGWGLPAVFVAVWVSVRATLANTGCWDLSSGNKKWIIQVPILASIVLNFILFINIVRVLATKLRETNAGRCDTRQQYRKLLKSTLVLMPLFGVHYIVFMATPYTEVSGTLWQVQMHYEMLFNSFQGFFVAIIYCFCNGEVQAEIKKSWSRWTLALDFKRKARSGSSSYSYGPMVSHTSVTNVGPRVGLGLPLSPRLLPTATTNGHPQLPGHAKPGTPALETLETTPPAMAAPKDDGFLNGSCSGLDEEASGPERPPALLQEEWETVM

outcome, inactive:
O=C(CSc1nccn1Cc1ccc(F)cc1)NCc1ccccc1
CCc1nc2sc3c(Cl)ncnc3c2c2c1CCCC2
Cc1nc2ccn(Cc3cccnc3)c(=O)c2cc1C(=O)N1CCN(c2ccccc2F)CC1
CC(=O)N1c2ccc(S(=O)(=O)N3CCCCCC3)cc2CC1C(=O)NCc1ccccc1C (stereo not given)
Cc1ccc(C(=O)Nc2cc3c(cc2N2CCCC2)n(C)c(=O)c(=O)n3C)cc1
NS(=O)(=O)c1ccc(CCNC(=O)CCCCCn2c(=O)[nH]c3ccccc3c2=O)cc1
COc1ccc(NC(=O)CSC2=Nc3ccccc3C3=NC(CC(=O)NCc4ccccc4OC)C(=O)N23)cc1Cl (stereo not given)
COC(=O)c1ccccc1NC(=O)c1ccc2c(=O)n3c(nc2c1)CCCCC3
Cc1cc(C)cc(NC(=O)CCCc2nc(-c3ccccc3Cl)no2)c1
COc1ccccc1CN1CCC(CNC(=O)c2cnn(-c3cccc(Cl)c3)c2C2CCN(C(=O)OC(C)(C)C)CC2)CC1
Cc1ccc(SCC(=O)Nc2ccc3oc(-c4ccccc4F)nc3c2)cc1
O=C(NCCCO)c1nn(-c2ccc(Cl)cc2)nc1CO
CCn1c(=O)c2cc(C(=O)NCCc3ccc(Cl)cc3)sc2c2ccccc21
CCCCC12CN3CC(C)(CN(C1)C3c1ccc(O)c(OC)c1)C2=O (stereo not given)
Cc1oc2ccc(O)c(CN3CCCCC3)c2c1C(=O)Nc1cccc(C(F)(F)F)c1
Cc1c(Cl)cccc1NC(=O)N1CCN(C(=O)c2nsc3ccccc23)CC1
CCOC(=O)N1CCc2c(sc3c2C(=O)NC(c2ccccc2F)N3)C1 (stereo not given)
Cc1ccc(-c2nc3cccc(C)n3c2Nc2ccc3c(c2)OCCO3)cc1
CCN(CC)C(=O)CSc1nc2cc3c(cc2c(=O)n1CCCC(=O)NCc1ccc2c(c1)OCO2)OCO3
COc1ccc(N(C)C(=O)C2CCN(S(=O)(=O)c3cc(Br)cc4c3N(C(C)=O)CC4)CC2)cc1
CCOc1ccccc1N(CC)C(=O)Nc1cn(C)c(=O)c2ccccc12
COc1ccc(Cn2ccnc2SCC(=O)Nc2ccc3c(c2)OCO3)cc1
CCCn1c2ccccc2c2cnn(CC(=O)NCCCN3CCCCC3CC)c(=O)c21 (stereo not given)
CCOCCCNC(=O)c1cn(CC)c2ccc(S(=O)(=O)N3CCc4ccccc4C3)cc2c1=O
CC(=O)c1ccc(NC(=O)C2CCN(S(=O)(=O)c3c(C)noc3/C=C/c3ccc(C)cc3)CC2)cc1
CCN(CC)c1ccc(NS(=O)(=O)c2cc(-c3cc(C)no3)ccc2C)c(C)c1
COc1ccccc1NC(=O)Cn1cnc2ccc(S(=O)(=O)N3CCC(C)CC3)cc2c1=O
Cn1c(=O)sc2cc(NS(=O)(=O)c3ccc(C(C)(C)C)cc3)ccc21
Cc1ccccc1OCCSc1nc2ccc(NC(=O)c3ccco3)cc2s1
COC(=O)c1ccc(NC(=O)CCc2c(C)nc3c(c(C)nn3-c3ccc(C)cc3)c2C)cc1
CC(C)c1ccc(NC(=O)c2ccc(Cn3nc(N4CCN(c5ccccc5)CC4)ccc3=O)o2)cc1
COc1ccc(Cn2cc(C(=O)c3ccc(C)cc3)c(=O)c3cc(OC)c(OC)cc32)cc1
COc1ccc(N2CCN(S(=O)(=O)c3ccc(-c4coc(C)n4)cc3)CC2)cc1
Cc1cc(C)c(NC(=O)CCc2c(C)nc3c(c(C)nn3C(C)(C)C)c2C)c(C)c1
CCOc1ccc(C2C(C(=O)Nc3ccc(Cl)cc3)=C(C)Nc3nc(C(F)(F)F)nn32)cc1 (stereo not given)

activation, inactive:
Cc1ccc(C)c(N2CCN(c3ccc4cc(S(=O)(=O)N5CCC(C)CC5)ccc4n3)CC2)c1 -22%
COc1ccc(C2c3c(oc4ccccc4c3=O)C(=O)N2Cc2ccc3c(c2)OCO3)cc1 (stereo not given) 15.8%
O=C(NCCc1ccccc1)C(=O)NCC(c1ccco1)S(=O)(=O)c1ccccc1 (stereo not given) -7.91%
O=C(Cn1nc(C(F)(F)F)c2c1CCCC2)Nc1ccc(Cl)cc1 -28.6%
COc1ccc(NC(=O)C2CCN(c3ccc(Sc4ccc(C)cc4)nn3)CC2)c(OC)c1 -16.3%
CCOc1ccccc1CNC(=O)Nc1cn(CC(C)C)c(=O)c2ccccc12 5.27%
CCOC(=O)C1CCN(c2ncnc3c2c(-c2ccccc2)cn3-c2cccc(C)c2)CC1 -9.28%
CN1CCN(C(CNC(=O)c2ccccc2F)c2ccc3c(c2)OCO3)CC1 (stereo not given) 0.69%
CCOC(=O)c1c(C)[nH]c(CCC(=O)NCCCN2CCN(c3cccc(Cl)c3)CC2)c1C -20.8%
CCC(C)c1ccc2oc(-c3ccc(NC(=O)c4cc5ccccc5o4)cc3)nc2c1 (stereo not given) -31.3%
Cc1c(C(=O)NCc2ccccc2Br)oc2ccc3c(c12)C(=O)CC(C)(C)O3 -38.2%
COc1ccc(CCNC(=O)c2nn(C)c3c2CSc2ccccc2-3)cc1OC -94%
Cc1ccc(CNC(=O)CCc2c(C)nc3nc(CNC(=O)OC(C)(C)C)nn3c2C)cc1 -17.4%
CCCn1c2ccccc2c2cnn(CC(=O)NCC3CCN(Cc4ccc(C)cc4)CC3)c(=O)c21 -10.4%
CCOc1cc(CNC(=O)c2sc3ncnc(N(C)C4CCCCC4)c3c2C)ccc1OC -11.1%
CC1CCCN(c2cc3c(cc2F)c(=O)c(S(=O)(=O)c2cccc(Cl)c2)cn3Cc2ccccc2)C1 (stereo not given) -0.749%
Cc1ccc(Cn2c(C)c3cnn(CC(=O)NCc4ccccc4)c(=O)c3c2C)cc1 -42.3%
COc1ccc(OCCn2cc(C(=O)C3CCCCC3)c3ccccc32)cc1 -19%
CC1CCCN(c2csc3ccc(F)cc3c2=O)C1 (stereo not given) -3.67%
Cc1ccn2c(Nc3ccc4c(c3)OCCO4)c(-c3ccc(C)s3)nc2c1 -23.9%
CSc1ccc(CCNC(=O)c2cnn(-c3ccccc3)c2-n2cccc2)cc1 -0.368%
CCOC(=O)c1c(S(=O)(=O)N2CCCC(C(=O)NCc3ccc(F)cc3)C2)c(C)n(CC)c1C (stereo not given) -23.8%
Cc1ccc(C)c(NC(=O)Cn2ccn(-c3ccc(F)cc3)c(=O)c2=O)c1 -0.697%
COc1ccccc1C(=O)OCc1cc(=O)n2nc(-c3cccs3)sc2n1 -22.8%
CCCCN(C)CCCNC(=O)CN1N=C(c2ccc(OC)cc2)CCC1=O 13.6%
CCCC12CN3CC(CCC)(CN(C1)C3c1c[nH]c3ccc(OC)cc13)C2=O (stereo not given) -51.8%
CCOc1ccc(CNCc2c(C(=O)O)c(C)n(Cc3cccc(OC)c3)c2C)cc1OC -21.7%
Cc1ccc(C)c(N2CCN(S(=O)(=O)c3ccc4c(c3)C(C(C)C)C(=O)N4)CC2)c1 (stereo not given) -24.8%
CCN(CC)S(=O)(=O)c1ccc2c(c1)N(CC(=O)NCC(C)c1ccccc1)C(=O)CO2 (stereo not given) 21.9%
COc1ccccc1NC(=O)C(=O)c1cc(C)n(-c2ccccc2F)c1C -6.56%
CCCCC(=O)OC1=CN(Cc2ccccc2)S(=O)(=O)c2ccccc21 10.3%
CCCc1nn2c(=O)cc(COC(=O)c3ccc(NC(=O)COc4ccc(F)cc4)cc3)nc2s1 5.84%
Cc1cc(C)cc(NC(=O)Cn2c(=O)c3ccccc3n3nncc23)c1 -0.562%
Cc1ccc(C)n1-c1nnc(N2CCC(C(=O)NCc3ccccc3Cl)CC2)s1 -14.9%
CCCn1c2ccccc2c2cnn(CC(=O)N(C)c3ccccc3CC)c(=O)c21 -5.63%
CCOc1ccc(-c2cc(C)n3nc(C(=O)Nc4ccc(C)c(C)c4)cc3n2)cc1 -13.2%
Cc1cccc(-c2nc(SCC(=O)Nc3cc(C)on3)c3c(=O)n(C)c(=O)n(C)c3n2)c1 -35.6%
Fc1ccc(-n2ncc3c(Nc4ccc(Oc5ccccc5)cc4)ncnc32)cc1 -2.25%
Cc1cc(OCC(=O)Nc2ncn[nH]2)c(C)c(C)c1Br -8.37%
O=S(=O)(NCC(c1ccco1)N1CCOCC1)c1cc(F)ccc1F (stereo not given) -8.69%
COc1ccccc1C(=O)NCCn1cc(SCc2ccccc2Cl)c2ccccc21 -17.1%
CCC(=O)N1CCc2cc(S(=O)(=O)NC(Cc3ccccc3)C(=O)NCc3ccccc3)ccc21 (stereo not given) -37.5%
Cc1nn2c(=O)cc(COC(=O)CNC(=O)c3ccc(F)cc3)nc2s1 -21.7%
CCOc1cc(C2C(C(=O)Nc3ccc(OC)cc3)=C(C)Nc3nc(SC)nn32)ccc1O (stereo not given) 2.91%
COc1cccc(CNC(=O)C2CCN(S(=O)(=O)c3ccc4c(ccn4C)c3)CC2)c1 -37.3%
COc1ccc(N2CCN(Cc3nc4c(c(=O)[nH]c(=O)n4C)n3Cc3ccc(Cl)cc3)CC2)cc1 -14.2%
CC(C)(C)c1ccc(C(=O)NCC(c2ccco2)S(=O)(=O)c2ccc(F)cc2)cc1 (stereo not given) -96.9%
Cc1ccc(C(=O)Nc2c(C(=O)NC(C)(C)C)oc3ccccc23)cc1 -7.11%
CCc1nc2c(cnn2-c2ccc(C)cc2)c(=O)n1-c1ccc(C)cc1 -39.6%
COc1ccc(C)cc1NC(=O)C(=O)NCCc1sc(-c2cccc(C)c2)nc1C -8.34%
Cc1nc(SCC(=O)Nc2ccc(C(=O)O)cc2)n[nH]1 -16.7%
Cc1ccc(NC(=O)CSc2nc3c(c(=O)[nH]2)CN(Cc2ccc4c(c2)OCO4)CC3)cc1C -21.9%
COc1ccccc1CNC(=O)CS(=O)(=O)c1cccc2nsnc12 -27.3%
COc1cccc(CNC(=O)CCC(=O)N2CC3CCCN3c3ccccc32)c1 (stereo not given) -22.2%
O=c1c2cccnc2n(Cc2cccc(F)c2)c(=O)n1Cc1ccccc1Cl -34.4%
Cn1c(=O)[nH]c(=O)c2c1nc(NCCc1ccccc1)n2Cc1ccc(F)cc1 -6.1%
COc1ccc(CNc2nc(-c3ccc(Cl)cc3)cc(C(F)(F)F)n2)cc1 -35.1%

Potency, active:
CC(C)CN(Cc1c(O)ccc2c(=O)c(-c3ccccc3)coc12)CC(C)C 35.5 µM

Potency, inactive:
CCOc1ccc(N(Cc2ccccc2)C(=O)c2nc(S(C)(=O)=O)ncc2Cl)cc1

Potency, inactive and 25.1 µM (active):
CCC1CCCCN1CCCNC(=O)c1cc2c(Cl)nc3ccccc3c2s1 (stereo not given)
